According to PubChem BioAssay (NCATS):
“And” between values parts separate entries of the source, which are not always exact repeats. Equal entries are not always repeated. Results filed as inconclusive are left out. Where a call stands in place of a potency, no number is given. A number with no mark means an inactive call. The source made the active and inactive calls. Unless noted, calls come from the whole dose curve; as a rule, active = well fitted curve in the direction sought with a large enough effect; inconclusive = small, poorly fitted or top-dose-only effect, or another doubt; inactive = no such curve, though single readings can be large; an effect the other way counts as inactive or inconclusive.

Experiments:
[1] = biological target: Calcium and integrin-binding protein 1 (Homo sapiens) (UniProt Q99828); assay: Primary qHTS for Identification of Calcium Integrin Binding Protein 1 (CIB1) Competitor (AID 1508620);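 note: GST tagged CIB1 binding a fluorescein labelled alphaIIb integrin peptide tracer; top concentration of the series differs between compounds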
How it was run: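 Fluorescence polarization competition: GST-tagged CIB1 (1 uM final) preincubated with compound 15 min at room temperature, then FITC-labelled alphaIIb peptide (100 nM final) added. After 15 min at room temperature, polarization read at Ex 480/Em 540.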

[2] = Primary qHTS for small molecule stabilizers of the endoplasmic reticulum resident proteome: Secreted ER Calcium Modulated Protein (SERCaMP) assay (AID 1508630); note: potency is the fitted concentration of half-maximal effect
How it was run: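 GLuc-SERCaMP-expressing SH-SY5Y cells, pretreated 16 h with compound, are challenged with thapsigargin to empty ER calcium stores; after 4 h, coelenterazine is added directly to the medium and luminescence is imaged.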

[3] = A High-Content qHTS Against Drug Library for the Identification of Small Molecules that Inhibit DYT1 Early Onset Primary Dystonia-Associated Cell Pathology (AID 1645839; calls by dose curve; note: series mostly up to about 46 µM)
How it was run: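 Flp-In T-REx 293 cells with tetracycline-inducible EGFP-delE hTOR1A (WT EGFP-hTOR1A as reference), 800 cells/well; compound added with tetracycline, 48 h at 37 C. Fixed, permeabilized cells imaged; %pathology (punctate TorsinA) primary, cell count counterscreen.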

[4] = Primary qHTS for inhibitors of nuclear receptor binding SET domain protein 2 (NSD2) in an RCH-ACV wild type WT cells (2C) (AID 1645877); note: nearly all actives have a fitted effect of over 70% in size; note: potency is the fitted concentration of half-maximal effect
[5] = biological target: Cytochrome P450 2D6 (Homo sapiens) (UniProt P10635); assay: Cytochrome P450 family 2 subfamily D member 6 (CYP2D6) small molecule antagonists: luciferase biochemical (cell-free) qHTS assay (AID 1645840; active = well fitted curve in the direction sought with a large enough effect in the repeat runs; an effect the other way counts as inactive or inconclusive; note: nearly all actives have a fitted effect of over 55% in size; note: potency is the fitted concentration of half-maximal effect)
How it was run: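 P450-Glo luminescent screen: recombinant CYP2D6 enzyme–proluciferin substrate mix preincubated with compound 10 min at room temperature, then NADPH regeneration added for 1 h at room temperature. Detection reagent added for 20 min; luciferin light read as relative luminescence units.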

[6] = biological target: Cytochrome P450 2C9 (Homo sapiens) (UniProt P11712); assay: Cytochrome P450 family 2 subfamily C member 9 (CYP2C9) small molecule antagonists: luciferase biochemical (cell-free) qHTS assay (AID 1645842; active = well fitted curve in the direction sought with a large enough effect in the repeat runs; an effect the other way counts as inactive or inconclusive; note: nearly all actives have a fitted effect of over 55% in size; note: potency is the fitted concentration of half-maximal effect)
How it was run: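 Luminescence, after 20 min with luciferin detection reagent, reflected CYP2C9 turnover during a 1 h NADPH-driven reaction at 37C. Enzyme-substrate mix contained 0.4% bovine serum albumin and was preincubated with compound 10 min at room temperature.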

[7] = Primary qHTS for inhibitors of nuclear receptor binding SET domain protein 2 (NSD2) in an isogenic RCH-ACV NSD2 p.E1099K mutant (9B) (AID 1645876); note: nearly all actives have a fitted effect of over 70% in size; note: potency is the fitted concentration of half-maximal effect
[8] = biological target: N-terminal Xaa-Pro-Lys N-methyltransferase 1 (Homo sapiens) (UniProt Q9BV86); assay: Confirmatory qHTS for Inhibitors of N-terminal methyltransferase 1 (NTMT1): MTaseGlo Assay (AID 1645874); note: potency is the fitted concentration of half-maximal effect; nearly all actives have a fitted effect of over 65% in size
How it was run: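 Preincubation of NTMT1 (125 nM) plus SAM (100 uM) with test compounds lasted 15 min; methylation of 1 uM SPKRIA then proceeded 30 min in the dark at room temperature. Luciferase signal reported SAH produced.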

Sequence of Calcium and integrin-binding protein 1 (Homo sapiens) (Q99828 whole entry, looked up): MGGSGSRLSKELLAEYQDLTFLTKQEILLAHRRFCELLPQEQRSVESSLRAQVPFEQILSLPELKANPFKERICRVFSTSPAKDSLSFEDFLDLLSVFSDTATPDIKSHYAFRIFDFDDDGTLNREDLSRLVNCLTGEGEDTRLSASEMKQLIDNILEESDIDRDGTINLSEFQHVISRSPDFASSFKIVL
Sequence of Cytochrome P450 2C9 (Homo sapiens) (P11712 whole entry, looked up): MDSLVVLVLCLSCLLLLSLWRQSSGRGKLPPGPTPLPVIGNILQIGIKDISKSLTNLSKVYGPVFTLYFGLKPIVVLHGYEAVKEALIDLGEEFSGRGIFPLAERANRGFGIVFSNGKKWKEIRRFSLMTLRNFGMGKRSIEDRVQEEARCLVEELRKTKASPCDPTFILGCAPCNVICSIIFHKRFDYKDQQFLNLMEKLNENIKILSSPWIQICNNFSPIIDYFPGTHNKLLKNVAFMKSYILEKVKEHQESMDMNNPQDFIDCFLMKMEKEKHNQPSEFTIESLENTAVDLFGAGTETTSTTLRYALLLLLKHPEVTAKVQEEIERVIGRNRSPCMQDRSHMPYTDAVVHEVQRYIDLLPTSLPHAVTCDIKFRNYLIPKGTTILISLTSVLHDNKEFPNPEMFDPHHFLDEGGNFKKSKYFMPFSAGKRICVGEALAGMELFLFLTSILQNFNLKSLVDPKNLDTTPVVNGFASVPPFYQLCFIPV
Sequence of Cytochrome P450 2D6 (Homo sapiens) (P10635 whole entry, looked up): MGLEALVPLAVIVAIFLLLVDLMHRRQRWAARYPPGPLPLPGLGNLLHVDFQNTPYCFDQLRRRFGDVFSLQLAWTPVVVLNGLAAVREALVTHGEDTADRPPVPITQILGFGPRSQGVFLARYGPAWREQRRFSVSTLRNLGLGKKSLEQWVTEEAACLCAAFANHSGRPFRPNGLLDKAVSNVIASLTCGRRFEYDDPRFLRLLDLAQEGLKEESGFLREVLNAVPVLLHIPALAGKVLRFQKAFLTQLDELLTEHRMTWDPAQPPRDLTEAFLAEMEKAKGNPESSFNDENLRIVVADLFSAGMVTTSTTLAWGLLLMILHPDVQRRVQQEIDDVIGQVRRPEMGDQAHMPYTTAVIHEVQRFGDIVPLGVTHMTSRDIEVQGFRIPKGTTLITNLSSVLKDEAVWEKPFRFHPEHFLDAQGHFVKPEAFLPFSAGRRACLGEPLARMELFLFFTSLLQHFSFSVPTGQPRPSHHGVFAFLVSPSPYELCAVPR
Sequence of N-terminal Xaa-Pro-Lys N-methyltransferase 1 (Homo sapiens) (Q9BV86 whole entry, looked up): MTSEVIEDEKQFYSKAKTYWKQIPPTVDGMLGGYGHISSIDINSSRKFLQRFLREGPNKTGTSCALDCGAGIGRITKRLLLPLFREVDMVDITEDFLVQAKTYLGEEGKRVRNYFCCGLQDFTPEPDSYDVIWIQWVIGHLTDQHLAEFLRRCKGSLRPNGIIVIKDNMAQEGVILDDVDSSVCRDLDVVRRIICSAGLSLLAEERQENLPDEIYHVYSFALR

COc1ccc2ccc(=O)oc2c1CC=C(C)C
Potency [1]: inactive
Potency [2]: inactive

CN1C(=O)C[C@H](C(=O)N[C@@H](Cc2cnc[nH]2)C(=O)N2CCC[C@@H]2C(N)=O)NC1=O
Potency [1]: inactive
Potency [2]: inactive

C[C@@H]1C[C@H]2[C@@H]3CCC4=CC(=O)C=C[C@]4(C)[C@@]3(F)[C@@H](O)C[C@]2(C)[C@@]1(O)C(=O)CO
Potency [1]: inactive
Potency [2]: inactive
outcome [3]: inactive
Potency [4]: 33.2 nM (active)

Cn1cc(-c2ccc3nnc(Sc4ccc5ncccc5c4)n3n2)cn1
Potency [1]: inactive
Potency [2]: inactive

COc1cc2nc(-c3cc(F)ccc3O)nc(N[C@@H]3CNC[C@@H]3C(C)(C)O)c2cc1OC
Potency [1]: inactive
Potency [2]: inactive

COc1c(C)c2c(c(O)c1CC=C(C)CCC(=O)OCCN1CCOCC1)C(=O)OC2
Potency [1]: inactive
Potency [2]: inactive

C[C@@H]1[C@H](C)CC[C@]2(C(=O)O)CC[C@]3(C)C(=CC[C@@H]4[C@@]5(C)CC[C@H](O)C(C)(C)[C@H]5CC[C@]43C)[C@@H]12
Potency [1]: inactive
Potency [2]: inactive

NC(N)=Nc1nc(CSCCC(N)=NS(N)(=O)=O)cs1
Potency [1]: inactive
Potency [2]: inactive

CCCCCCOC(=O)N=C(N)c1ccc(NCc2nc3cc(C(=O)N(CCC(=O)OCC)c4ccccn4)ccc3n2C)cc1
Potency [1]: inactive
Potency [2]: inactive

COc1cc2ncnc(Nc3cc(Br)c(O)c(Br)c3)c2cc1OC
Potency [1]: inactive
Potency [2]: inactive

OC[C@H]1O[C@@H](Oc2ccc(O)cc2)[C@H](O)[C@@H](O)[C@H]1O
Potency [1]: inactive
Potency [2]: inactive

O=C1NC(=O)C(=Cc2ccc(-c3ccc(F)cc3O)o2)S1
Potency [1]: inactive
Potency [2]: inactive

C[C@@H]1CC=CC=CC=CC=C[C@@H](O[C@@H]2O[C@H](C)[C@@H](O)[C@H](N)[C@H]2O)C[C@@H]2O[C@](O)(C[C@@H](O)C[C@@H]3O[C@@H]3C=CC(=O)O1)C[C@H](O)[C@@H]2C(=O)O
Potency [1]: inactive
Potency [2]: inactive

N#CC(=C1Nc2ccccc2S1)c1ccnc(OCc2ccc(CN3CCOCC3)cc2)n1
Potency [1]: inactive
Potency [2]: 1.49 µM (active)

CC1(C)OC2CC3C4CC(F)C5=CC(=O)C=CC5(C)C4C(O)CC3(C)[C@]2(C(=O)CO)O1 (stereo partly specified)
Potency [1]: inactive
Potency [2]: inactive

Cn1cnc(-c2cc3nccc(Oc4ccc(NC(=S)NC(=O)Cc5ccccc5)cc4F)c3s2)c1
Potency [1]: inactive
Potency [2]: inactive
Potency [5]: inactive
Potency [6]: 1.9 µM (active)
Potency [7]: 5.15 µM (active) and 2.95 µM (active)

CNC1CCC(N(Cc2cccc(-c3ccncc3)c2)C(=O)c2sc3ccccc3c2Cl)CC1 (stereo unspecified)
Potency [1]: inactive
Potency [2]: inactive
Potency [5]: 4.25 µM (active)
Potency [6]: 10.7 µM (active)
Potency [7]: 5.15 µM (active) and 9.34 µM (active)

COc1nccc(-c2c(-c3ccc(F)cc3)ncn2C2CCC(O)CC2)n1 (stereo unspecified)
Potency [1]: inactive
Potency [2]: inactive
Potency [5]: inactive
Potency [6]: inactive

Fc1ccc(CNc2ncnc3ccc(F)cc23)cc1
Potency [1]: inactive
Potency [2]: inactive
Potency [6]: 8.49 µM (active)

Cc1ccc2c(c1)c1c(n2CCc2ccc(C)nc2)CCN(C)C1
Potency [1]: inactive
Potency [2]: inactive
Potency [5]: 8.49 µM (active)
Potency [6]: 10.7 µM (active)
Potency [7]: 14.5 µM (active)

CCN1CCN(c2ccc(Nc3cc(N(C)C(=O)Nc4c(Cl)c(OC)cc(OC)c4Cl)ncn3)cc2)CC1
Potency [1]: inactive
Potency [2]: inactive
Potency [6]: 23.9 µM (active)
Potency [7]: inactive

COc1ccc(-c2ccc3ncc4c(c3c2)n(-c2ccc(N3CCNCC3)c(C(F)(F)F)c2)c(=O)n4C)cn1
Potency [1]: inactive
Potency [2]: inactive
Potency [5]: inactive
Potency [7]: 5.2 nM (active) and 14.6 nM (active) and 13.2 nM (active)
Potency [4]: 7.3 nM (active) and 14.6 nM (active) and 18.6 nM (active)

Clc1ccc(COC(Cn2ccnc2)c2ccc(Cl)cc2Cl)c(Cl)c1 (stereo unspecified)
Potency [1]: inactive
Potency [2]: inactive
Potency [6]: 0.19 µM (active)

CCOC(=O)N1c2ccc(C(F)(F)F)cc2[C@@H](N(Cc2cc(C(F)(F)F)cc(C(F)(F)F)c2)C(=O)OC)C[C@H]1CC
Potency [1]: inactive
Potency [2]: inactive
Potency [6]: inactive
Potency [7]: inactive

CCN1CCC(n2cc(CNc3cc(Cl)c4ncc(C#N)c(Nc5ccc(F)c(Cl)c5)c4c3)nn2)CC1
Potency [1]: inactive
Potency [2]: inactive
Potency [6]: 7.56 µM (active)
Potency [8]: 10 µM (active)
Potency [7]: 23.5 µM (active)
Potency [4]: 18600 nM (active)

Clc1ccc(C2(c3ccc(-c4cn[nH]c4)cc3)CCNCC2)cc1
Potency [1]: inactive
Potency [2]: inactive
Potency [5]: 3.38 µM (active)
Potency [6]: 1.2 µM (active)
Potency [7]: 3.65 µM (active) and 3.72 µM (active)
Potency [4]: 1.83 µM (active) and 2.35 µM (active)

Nc1ccc(-c2ccc3ncc4ccc(=O)n(-c5cccc(C(F)(F)F)c5)c4c3c2)cn1
Potency [1]: inactive
Potency [2]: inactive
Potency [6]: 2.13 µM (active)
Potency [7]: 14.8 nM (active) and 23.1 nM (active)

CCc1cccc(CC)c1NC(=O)N1Cc2[nH]nc(NC(=O)c3ccc(N4CCN(C)CC4)cc3)c2C1
Potency [1]: inactive
Potency [2]: inactive
Potency [5]: inactive
Potency [6]: inactive
Potency [7]: 817 nM (active) and 1.18 µM (active)
Potency [4]: 409 nM (active) and 468 nM (active)

Cc1csc(-c2nnc(Nc3ccc(Oc4ncccc4-c4ccnc(N)n4)cc3)c3ccccc23)c1
Potency [1]: inactive
Potency [2]: inactive
Potency [6]: 12 µM (active)

COc1cc(Nc2nc3ccccc3nc2NS(=O)(=O)c2ccc(NC(=O)c3ccc(C)c(OC)c3)cc2)cc(OC)c1
Potency [1]: inactive
Potency [2]: 8.41 µM (active)
Potency [5]: inactive
Potency [6]: 7.56 µM (active)
Potency [7]: inactive
Potency [4]: inactive

Cc1cccc2c1CC[C@H](CN1CCC(c3c(Cl)cccc3Cl)CC1)C[C@@H]2O
Potency [1]: inactive
Potency [2]: inactive
Potency [5]: 2.13 µM (active)
Potency [6]: 9.52 µM (active)
Potency [7]: 10.3 µM (active)
